Screen size: about 4,100 compounds; about 1,600 (39%) were called active. About 25% were inconclusive and are not listed. Some of the results follow. Values without a mark were called inactive. The call rests on the fitted dose curve; in most records, active means well fitted inhibition curve with a large enough effect; inconclusive means small, poorly fitted or top-dose-only effect; inactive means no such curve, though single readings can be large or run the other way.
Experiment: qHTS Validation assay for Inhibitors of Plasmodium falciparum Dd2 growth in vitro; further: nearly all actives have a fitted effect of over 70% in size
Conditions: P. falciparum Dd2 in RBCs, SYBR Green growth, 72 h; series mostly up to 28.7 µM; activity change, negative = inhibition: at the top concentration
Method in brief: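 P. falciparum Dd2-infected red blood cells (2.5% hematocrit, 0.3% parasitemia) grown 72 h at 37 °C under 5% O2 with compounds in a titration, 29 uM to 0.5 nM final. Growth read as SYBR Green-1 fluorescence after ~16 h lysis; artesunate 300 nM as positive control.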
On the % scale 0 is the no-effect control and ±100 the full control effect; potency means the concentration at half of the fitted maximal effect.

Row | Compound | activity change, negative = inhibition | Potency
1 | COc1ccc(CCNc2ncnc3c2cnn3-c2ccc(F)cc2)cc1 | 22.9% | 
2 | COc1ccc2[nH]c(C[C@@H]3C[C@@H](C(C)C)[C@H](CNCc4cccnc4)C=C3C)nc2n1 |  | 19.3 µM (active)
3 | COC[C@@H]1CN(c2cnccn2)C[C@H]1C(=O)Nc1ccc(OC)nc1 | 17.9% | 
4 | COc1ccccc1C1CC(c2ccccc2)=NN1C(=O)c1ccccc1 (stereo unspecified) |  | 2.37 µM (active)
5 | COC(=O)[C@]1(C)CCC[C@@]2(C)C3CC[C@@]4(C)C[C@]3(CCC21)CC(=O)N4Cc1ccc(OC)cc1 (stereo partly specified) |  | 3.76 µM (active)
6 | Cc1cc(Nc2ccc(Br)c(C)c2)n2nc(C)nc2n1 |  | 1.33 µM (active)
7 | CCc1nc(NC(=O)C2c3ccccc3C(=O)N(CCOC)C23CCCC3)sc1C (stereo unspecified) |  | 5.96 µM (active)
8 | NC1CCCCN(C(=O)CCc2n[nH]c3c2CCCC3)C1 (stereo unspecified) | 55.9% | 
9 | CCOC(=O)c1ccccc1NC(=O)c1cn(CC(C)C)c(=O)c2cc(OC)c(OC)cc12 |  | 8.41 µM (active)
10 | c1ccc(Cn2c(Sc3nnnn3-c3ccccc3)nnc2-c2ccccc2)cc1 |  | 7.5 µM (active)
11 | Cc1ccc2oc(-c3cccc(NC(=O)c4cccc5c(Cl)cccc45)c3)nc2c1 | 31.7% | 
12 | COc1ccc(-c2cn(C)c(=O)n3cc(COc4ccc(Cl)cc4)nc23)cn1 | 36.1% [at 43.1 µM] | 
13 | COc1cccc(NC(=O)CCSc2nc(-c3ccco3)cc(C(F)(F)F)n2)c1 | 0% | 
14 | Oc1cc(Nc2ccccc2)cc2cccnc12 |  | 6.68 µM (active)
15 | CCOc1cc(CNCC(O)c2ccccc2)cc(Cl)c1OC (stereo unspecified) |  | 3.35 µM (active)
16 | O=C(Nc1ccc(C(=O)OC[C@@H]2CCCN3CCCC[C@H]23)cc1)c1cccc(Br)c1 |  | 6.68 µM (active)
17 | CCOC(=O)c1c(NC(=O)/C=C/c2ccc(OCC)cc2)sc2c1CCC2 | 1.45% | 
18 | COc1ccc(C(=O)c2nccc3cc(OC)c(OC)cc23)cc1OC | 8.83% | 
19 | COc1ccc(OC)c(NC(=O)c2ccc3c(c2)N(S(=O)(=O)c2ccccc2)CC3)c1 | -26.8% | 

Row | Compound | activity change, negative = inhibition | Potency
20 | CCCCc1ccc(NC(=O)CSC2=C(C#N)C(c3ccco3)C3=C(CCCC3=O)N2)cc1 (stereo unspecified) | -11.9% | 
21 | COc1ccc(CNC(=O)C[C@@H]2CCNC[C@@H]2Cc2cc(-c3ccccc3)on2)cc1OC | 9.35% | 
22 | c1ccc(CCNc2nc(-c3ccccn3)cs2)cc1 |  | 7.5 µM (active)
23 | CN1c2cc(C(=O)Nc3ccc(S(N)(=O)=O)cc3)ccc2C(=O)N2CCCCC21 (stereo unspecified) | 39.2% | 
24 | CCc1ccc(C(=O)N2C[C@@H](CO)[C@H](c3ccccn3)C2)cc1 | 3.1% | 
25 | O=C(Nc1cccnc1)c1cc(-c2cccnc2)nc2ccc(Br)cc12 |  | 2.66 µM (active)
26 | COc1ccc(CNC(=O)C2CCN(c3nc(-c4ccccc4)nc4c3CCC4)CC2)cc1 |  | 7.5 µM (active)
27 | C=C(C)COc1ccc(-c2ncnc(C(F)(F)F)c2-c2ccc(OC)cc2)c(O)c1 |  | 2.99 µM (active)
28 | Cc1sc2nc(-c3ccccn3)[nH]c(=O)c2c1-c1ccccc1 |  | 13.3 µM (active)
29 | O=C(Nc1nc(-c2ccccn2)cs1)Nc1ccc(F)cc1F |  | 5.31 µM (active)
30 | Fc1cccc(NC(=S)NNc2c3ccccc3nc3ccccc23)c1 |  | 15 µM (active)
31 | CN1CCOc2c(C(=O)NCCc3cnc[nH]3)cc(-c3ccc(N4CCOCC4)cc3)cc21 | -1.23% | 
32 | COc1cc2c3nnc(-c4ccc(F)cc4)c-3cn(Cc3ccccc3F)c2cc1OC |  | 3.76 µM (active)
33 | Cc1cccc(NC(=O)Cn2c(C)c(C#N)c3ccccc32)c1C |  | 5.96 µM (active)
34 | O=C(c1ccc2nc[nH]c2c1)N1CCCC2(C1)Nc1cccnc1NC2=NC1CCCC1 (stereo unspecified) | 0% | 
35 | c1cc(-c2noc([C@@H]3Cc4nc[nH]c4CN3CC3CCCCC3)n2)ccn1 |  | 21.7 µM (active)
36 | COc1ccc(CC(=O)NCc2cc(C)cc3c(C)c(C)[nH]c23)c(OC)c1 |  | 8.41 µM (active)
37 | FC(F)(F)c1cnc(N2CCCN(C(=S)Nc3ccccc3)CC2)c(Cl)c1 |  | 4.73 µM (active)
38 | O=C(Cc1ccccc1)N1CCCC2(CC(c3cccc(C(F)(F)F)c3)=NO2)C1 (stereo unspecified) | -13.8% | 

Row | Compound | activity change, negative = inhibition | Potency
39 | COc1ccc(C)cc1NC(=O)N1CCCC2(C1)Nc1cccnc1NC2=NC1CCCC1 (stereo unspecified) |  | 6.68 µM (active)
40 | COc1ccc(CCNC(=O)c2cc3c(=O)n4cccc(C)c4nc3n(CC3CCCO3)c2=N)cc1 (stereo unspecified) | 12.4% | 
41 | CCC(=O)O[C@]1(C(=O)CCl)[C@@H](C)C[C@H]2[C@@H]3C[C@H](F)C4=CC(=O)C=C[C@]4(C)[C@@]3(F)[C@@H](O)C[C@@]21C |  | 10.6 µM (active)
42 | O=C(O)COc1ccc(-c2nccc(-c3cccs3)n2)cc1 | 25.3% | 
43 | Cc1nnc2c(N3CCN(c4ccccc4)CC3)nc3ccc(C(=O)c4ccccc4)cc3n12 |  | 0.842 µM (active)
44 | COCc1ccc2c(c1)c(OC(C)(C)C(=O)N1CCN(CCO)CC1)nn2Cc1ccccc1 |  | 9.44 µM (active)
45 | OC(CNC1CCCc2ccccc21)COc1c(Cl)cccc1Cl (stereo unspecified) |  | 1.68 µM (active)
46 | COc1ccc(CN2C(=O)C(C)N(C(=O)c3c(F)cccc3F)c3ccccc32)cc1 (stereo unspecified) |  | 7.5 µM (active)
47 | Cc1ccccc1-c1cc(C(=O)N2CCC3(CC2)CC(O)CCO3)[nH]n1 (stereo unspecified) | 14.5% | 
48 | O=C(Nc1c(C(=O)N2CCN(c3ccc(F)cc3)CC2)oc2ccccc12)c1ccco1 | 10% | 
49 | COc1ccc(NC(=O)c2ccc3c(c2)NC(C)(COCC2CC2)CO3)cn1 (stereo unspecified) | 41.9% [at 43.1 µM] | 
50 | O=C1NC(=O)/C(=C\c2ccc(N3CCOCC3)o2)N1 |  | 9.44 µM (active)
51 | COc1cc(Br)c(C(C)NC(=O)c2cccc(Br)c2)cc1OC (stereo unspecified) |  | 2.11 µM (active)
52 | CCOC(=O)c1ccc2c(c1)[C@@H]1C=CC[C@@H]1[C@H](c1cccc(OC)c1OC)N2 |  | 2.66 µM (active)
53 | COc1ccc(CN2CCCCCNC(=O)CC2c2ccccc2)cc1Cn1ccnc1 (stereo unspecified) |  | 9.44 µM (active)
54 | COc1ccccc1N1CCN(C[C@@H]2C=C(C)[C@H](Cc3nnc(-c4cncn4C)o3)C[C@H]2C(C)C)CC1 |  | 10.6 µM (active)
55 | CCc1cccc(NC(=O)N2CCCC(c3noc(COc4ccccc4F)n3)C2)c1 (stereo unspecified) | 6.71% | 
56 | CCCS(=O)(=O)N1C[C@@H](COC)[C@H](c2nc(C)no2)C1 | 0% | 
